Laboratory results from PubChem BioAssay.
This is one part of the list. Results filed as inconclusive are left out. Calls of active or inactive are those of the source.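 The calls were made as follows, unless noted: active = thallium entry rate above the same plate's blocked-transporter control wells by more than 3 SD; inconclusive = the two repeat wells disagree; inactive = the rest.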

What was measured:
[1] = biological target: Solute carrier family 12 member 5 (Homo sapiens) (UniProt Q9H2X9); experiment: retest of KCC2 transport modulators without sodium – cell-based, HEK293 KCC2, thallium flux, secondary assay, confirmation (AID 1713;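 active = thallium flux slope above the same plate's solvent-only control mean plus 3 SD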); conditions: FluoZin2 fluorescence, at 10 µM, stronger effect = higher value
[2] = PubChem AID 1714; conditions: HEK293-KCC2 + bumetanide/ouabain, thallium flux FluoZin2; at 10 µM; stronger effect = higher value;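 also: raw slope of fluorescence over initial fluorescence between 10 and 20 s after thallium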
[3] = biological target: Solute carrier family 12 member 5 (Homo sapiens) (UniProt Q9H2X9); experiment: retest of KCC2 transport modulation, ouabain-free – cell-based, HEK293 KCC2, thallium flux, FluoZin2, secondary assay 2, confirmation (AID 1715;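 active = thallium flux slope more than 3 SD above or below the plate's solvent-only control mean, mostly below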;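 also: raw slope with 0.1% DMSO as baseline and bumetanide as block control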); conditions: HEK293-KCC2, thallium flux FluoZin2 fluorescence; at 10 µM; actives lie on both sides; F/F0 rise rate, 10–20 s post-thallium
[4] = compound effects on native HEK Tl+ uptake – HEK cells, counterscreen 1, counter-screen for KCC2 modulator project, confirmation (AID 1716;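 active = thallium flux rate significantly above the same plate's solvent-only control wells, beyond their mean plus 3 SD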); conditions: HEK293 parental cells, thallium flux FluoZin2, ouabain; at 10 µM; baseline-ratio fluorescence slope, 10–20 s after thallium
[5] = native HEK Tl+ uptake effects, second counter-screen – HEK cells, counterscreen 2, counter-screen for KCC2 modulator project, confirmation (AID 1718;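 active = thallium flux slope above the same plate's solvent-control mean plus 3 SD in both duplicate wells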;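 also: run without ouabain in cells lacking the KCC2 cotransporter; slope of fluorescence scaled to its starting value between 10 and 20 s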); conditions: HEK293 parental, thallium flux FluoZin-2 fluorescence slope; at 10 µM
[6] = biological target: Solute carrier family 12 member 5 (Homo sapiens) (UniProt Q9H2X9); experiment: modulation of KCC2 thallium flux in HEK cells – cell-based, ouabain, retest, confirmation (AID 1717;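 active = thallium flux slope beyond 3 SD from same-plate DMSO control mean in most replicates, usually higher, sometimes lower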;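 also: slope of initial-normalized fluorescence between seconds 10 and 20 after thallium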); conditions: HEK293-KCC2, thallium flux FluoZin2 fluorescence, at 10 µM, bidirectional: low = inhibitor, high = activator
[7] = inhibitors of TNFa-induced NFkB p65 translocation, primary screen, imaging, HUVEC, MLSMR starter and 10KST1 sets (AID 438;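 active = inhibition above 20% together with a positive visual image hit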;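 also: compound added about 3h40 before a 20 min TNFalpha stimulation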;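 as to inhibition: signal is the nuclear over cytoplasmic p65 intensity ratio per well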); conditions: HUVEC TNFa-induced p65 nuclear translocation; cell count: measured here: nuclei count (cytotoxicity indicator), at 2.08 µM; inhibition: at 2 µM, stronger effect = higher value, 0% TNFa-plus-vehicle, 100% no-TNFa wells
[8] = reduction of polyQ htt aggregates in cells – imaging, exon1htt(103Q)mCFP cells, high-content imaging, primary screen (AID 483;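 active = visual image review flags a hit and inhibition of aggregation exceeds 20%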;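 also: compound exposure lasted 3 days before fixation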;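 as to nuclei count: percent of the per-plate median nuclei count of sample wells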); conditions: exon1htt(103Q)mCFP cell line, aggregate imaging, at 2 µM; inhibition of aggregation: stronger effect = higher value; nuclei count: measured here: cell count, toxicity
[9] = endothelial E-selectin expression blockers – imaging, HUVEC, immunofluorescence, MLSMR starter and 10KST1 sets, primary screen (AID 487;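 active = visually confirmed hit in the image check and inhibition above 20%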;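 as to inhibition: signal is fraction of cell area covered by stained E-selectin grains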;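 as to nuclei count: 100% = median nuclei count of all wells on the same plate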); conditions: HUVEC TNFalpha-induced E-selectin immunofluorescence imaging, at 2 µM; inhibition: stronger effect = higher value; nuclei count: measured here: cell number, toxicity
[10] = Primary imaging screen for DUSP6 inhibitors that restore phospho-Erk in transfected HeLa cells, chemical complementation (AID 609;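 active = compounds giving at least 50% inhibition in the cell-based MKP-3 phosphatase rescue imaging test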;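 as to inhibition: phospho-Erk level distribution per well compared with pooled transfected vehicle control wells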); conditions: HeLa MKP-3 transfected, phospho-Erk imaging KS statistic, at 10 µM, cells stimulated with TPA for 15 min
[11] = biological target: Dual specificity protein phosphatase 6 (Homo sapiens) (UniProt Q16828); experiment: as above; conditions: HeLa MKP-3 transfected, phospho-Erk imaging KS statistic; at 10 µM; stronger effect = higher value; cells stimulated with TPA for 15 min
[12] = biological target: Voltage-gated potassium channel subunit beta-2 (Rattus norvegicus) (UniProt P62483); experiment: inhibitors of rat Kvbeta2 reductase activity – biochemical, NADPH fluorescence, primary screen (AID 622;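 active = fluorescence slope higher than the sample average by over 3 SD, cut at about -0.22 in these data, passing the limit was not always enough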;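 also: slope of raw intensity against log time taken from 70 to 1610 s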); conditions: recombinant KvBeta, 4-cyanobenzaldehyde reduction, at 10 µM, stronger effect = higher value
[13] = biological target: Voltage-gated potassium channel subunit beta-2 (Rattus norvegicus) (UniProt P62483); experiment: enhancers of rat Kvbeta2 NADPH turnover – biochemical, NADPH fluorescence, primary screen (AID 623;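 active = NADPH fluorescence slope more negative than the mean of all samples by about 3 SD, 99.7% confidence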;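 also: fluorescence intensity change per second fitted from 20 to 320 s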); conditions: Recombinant KvBeta, NADPH fluorescence decrease slope, 10 min; at 10 µM; stronger effect = lower value
[14] = biological target: Muscarinic acetylcholine receptor M4 (Homo sapiens) (UniProt P08173); experiment: M4-linked GIRK flux change, two-sided – cell-based, HEK293 M4/GIRK, thallium flux, BTC-AM, M4 allosteric agonist project, primary screen (AID 625;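 active = fluorescence slope after compound addition differing from the mean of all tested samples at 99.7% confidence, mostly higher but some lower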;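 also: thallium influx through GIRK channels coupled to M4 in HEK293 cells with BTC-AM dye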); conditions: at 10 µM, actives lie on both sides
[15] = inhibitors of larval lipid processing in zebrafish, primary screen, whole organism, PED6 fluorescence, gall bladder and intestine (AID 686;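 active = a full or partial loss of lipid-probe fluorescence in the fish gall bladder, intestine or both, judged by eye; inactive = no fluorescence loss, or compound toxic to the fish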;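 also: larvae 5 to 7 days old with five fish per well; signal comes from phospholipase A2 cleavage of quenched PED6 carried via bile; overnight exposure to compound and PED6 before scoring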); conditions: Zebrafish larvae PED6 lipid processing, fluorescence scoring; screened at 20 µM (by protocol)
[16] = loss of swimming-algae plug formation – whole organism, Chlamydomonas reinhardtii, WT vs cilia-less mutant, absorbance, 96-well, primary screen (AID 463189;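 active = inhibition at or above 50% relative to wild type and mutant plate controls; inactive = inhibition below 50%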;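 also: 0% = wild type cc124 cells in DMSO and 100% = ciliumless bld1 mutant cells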); conditions: Chlamydomonas reinhardtii gravitaxis, OD600 absorbance, 2 days; at 10 µM; stronger effect = higher value
[17] = blockers of RIG-like receptor reporter activation – cell-based, Sendai virus stimulus, luciferase, 10K MLSCN set, TLR/RLR signaling modifier project, primary screen (AID 602276;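 active = inhibition at or above 50% at 10 µM; inactive = inhibition below 50%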;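 also: firefly luciferase from ISG56 promoter only with Renilla not read in this screen; 0% = Sendai virus plus DMSO and 100% = medium plus DMSO without virus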); conditions: HEK293 RL24 IRF3 luciferase reporter, at 10 µM, stronger effect = higher value
[18] = TLR3 IRF3 reporter activation blockers – cell-based, poly I:C stimulus, luciferase, 10K MLSCN set, primary screen (AID 602277;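 active = inhibition of the reporter signal at or above 50%; inactive = inhibition below 50%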); conditions: HEK293-TLR3 RL24 IRF3 luciferase reporter, at 10 µM, stronger effect = higher value

Sequence of Solute carrier family 12 member 5 (Homo sapiens) (Q9H2X9 whole entry, looked up): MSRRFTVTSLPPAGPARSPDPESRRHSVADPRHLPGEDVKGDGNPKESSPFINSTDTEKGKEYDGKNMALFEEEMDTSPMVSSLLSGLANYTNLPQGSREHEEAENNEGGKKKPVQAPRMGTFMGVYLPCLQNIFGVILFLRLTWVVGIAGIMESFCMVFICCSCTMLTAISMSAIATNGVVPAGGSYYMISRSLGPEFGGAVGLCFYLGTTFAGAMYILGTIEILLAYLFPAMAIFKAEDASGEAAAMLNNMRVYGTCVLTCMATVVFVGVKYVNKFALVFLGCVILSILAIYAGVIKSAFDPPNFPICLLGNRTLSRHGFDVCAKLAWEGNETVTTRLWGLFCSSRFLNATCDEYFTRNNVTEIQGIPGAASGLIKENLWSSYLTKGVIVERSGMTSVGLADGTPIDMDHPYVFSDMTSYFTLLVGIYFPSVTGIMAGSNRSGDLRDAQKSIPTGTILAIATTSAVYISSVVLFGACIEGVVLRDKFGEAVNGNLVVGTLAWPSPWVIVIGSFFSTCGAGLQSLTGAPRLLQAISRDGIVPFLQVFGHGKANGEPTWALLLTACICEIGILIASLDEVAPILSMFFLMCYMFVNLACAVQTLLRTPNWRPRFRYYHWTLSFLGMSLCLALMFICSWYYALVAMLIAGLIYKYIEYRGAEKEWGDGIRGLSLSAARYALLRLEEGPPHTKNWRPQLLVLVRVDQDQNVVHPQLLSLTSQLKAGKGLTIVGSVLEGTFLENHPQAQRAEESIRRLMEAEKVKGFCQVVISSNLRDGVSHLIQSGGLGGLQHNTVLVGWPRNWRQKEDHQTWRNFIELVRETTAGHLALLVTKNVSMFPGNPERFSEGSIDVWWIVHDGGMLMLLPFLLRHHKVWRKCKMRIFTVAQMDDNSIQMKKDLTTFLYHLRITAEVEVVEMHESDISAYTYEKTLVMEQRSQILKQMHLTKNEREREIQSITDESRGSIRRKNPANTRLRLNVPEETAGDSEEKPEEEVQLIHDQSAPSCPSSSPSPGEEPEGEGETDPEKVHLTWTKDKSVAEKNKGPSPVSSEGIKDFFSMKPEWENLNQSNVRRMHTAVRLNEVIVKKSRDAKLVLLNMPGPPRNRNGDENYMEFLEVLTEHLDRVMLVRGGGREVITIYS
Sequence of Voltage-gated potassium channel subunit beta-2 (Rattus norvegicus) (P62483 whole entry, looked up): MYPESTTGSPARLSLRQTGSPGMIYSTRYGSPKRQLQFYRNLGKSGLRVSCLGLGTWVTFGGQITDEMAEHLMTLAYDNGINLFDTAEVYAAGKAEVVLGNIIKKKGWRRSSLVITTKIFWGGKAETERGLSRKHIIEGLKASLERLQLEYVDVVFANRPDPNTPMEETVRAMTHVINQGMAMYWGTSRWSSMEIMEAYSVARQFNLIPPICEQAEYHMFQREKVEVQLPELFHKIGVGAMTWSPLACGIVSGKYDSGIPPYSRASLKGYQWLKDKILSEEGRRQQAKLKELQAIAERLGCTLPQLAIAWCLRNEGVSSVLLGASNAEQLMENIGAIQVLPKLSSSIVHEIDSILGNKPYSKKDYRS
Sequence of Muscarinic acetylcholine receptor M4 (Homo sapiens) (P08173 whole entry, looked up): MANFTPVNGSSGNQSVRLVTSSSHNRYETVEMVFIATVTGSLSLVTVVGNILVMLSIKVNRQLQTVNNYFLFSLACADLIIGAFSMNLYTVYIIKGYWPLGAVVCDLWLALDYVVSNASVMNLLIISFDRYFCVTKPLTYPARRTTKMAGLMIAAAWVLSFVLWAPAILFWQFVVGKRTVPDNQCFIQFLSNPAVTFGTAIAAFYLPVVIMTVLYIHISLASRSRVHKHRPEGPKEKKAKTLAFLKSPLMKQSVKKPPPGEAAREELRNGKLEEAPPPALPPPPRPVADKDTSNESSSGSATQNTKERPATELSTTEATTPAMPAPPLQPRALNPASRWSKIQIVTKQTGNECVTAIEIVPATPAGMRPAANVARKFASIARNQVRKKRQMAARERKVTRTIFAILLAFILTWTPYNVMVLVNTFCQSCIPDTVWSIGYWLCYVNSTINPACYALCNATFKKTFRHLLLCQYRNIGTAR
Sequence of Dual specificity protein phosphatase 6 (Homo sapiens) (Q16828 whole entry, looked up): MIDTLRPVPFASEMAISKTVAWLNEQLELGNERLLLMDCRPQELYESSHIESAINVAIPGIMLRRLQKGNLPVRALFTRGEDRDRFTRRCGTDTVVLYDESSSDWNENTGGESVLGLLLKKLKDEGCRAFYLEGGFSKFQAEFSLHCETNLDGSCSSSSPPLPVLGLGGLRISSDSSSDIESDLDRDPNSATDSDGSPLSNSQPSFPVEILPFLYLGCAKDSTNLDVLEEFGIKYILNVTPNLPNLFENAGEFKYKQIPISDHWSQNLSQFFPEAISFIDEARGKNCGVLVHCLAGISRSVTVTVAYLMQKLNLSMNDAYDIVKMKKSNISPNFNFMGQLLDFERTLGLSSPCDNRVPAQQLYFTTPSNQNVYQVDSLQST

O=C(Cn1c(-c2ccc(Cl)cc2)noc1=O)N1CCN(c2ccccc2F)CC1
inactive: normalised thallium flux (F/F0 slope) [1] 0.00839 | normalized thallium flux [2] 0.00664 | thallium flux rate (normalised fluorescence) [4] 0.00698 | thallium flux slope [5] 0.00981
active: normalized thallium flux [3] 0.0245

Cc1nc(SCC(=O)N2CCc3ccccc3C2)c2c(C)c(C)sc2n1
inactive: normalised thallium flux (F/F0 slope) [1] 0.0151 | normalized thallium flux [2] 0.00522 | thallium flux rate (normalised fluorescence) [4] 0.00764 | raw Tl+ flux slope (below DMSO = inhibition, above = activation) [6] 0.0144 | thallium flux slope [5] 0.0108
active: normalized thallium flux [3] 0.0244

O=C(CNC(=O)c1ccco1)OCC(=O)c1ccccc1
inactive: normalised thallium flux (F/F0 slope) [1] 0.00594 | normalized thallium flux [2] 0.00472 | normalized thallium flux [3] 0.0319 | thallium flux rate (normalised fluorescence) [4] 0.00754 | raw Tl+ flux slope (below DMSO = inhibition, above = activation) [6] 0.0197 | thallium flux slope [5] 0.01

Cc1cccc(-n2c(SCC(N)=O)nc3c(c2=O)C2(CCCCC2)Cc2ccccc2-3)c1
inactive: normalised thallium flux (F/F0 slope) [1] 0.00538 | normalized thallium flux [3] 0.032
active: normalized thallium flux [2] 0.017 | thallium flux rate (normalised fluorescence) [4] 0.0115 | thallium flux slope [5] 0.0138

CCn1c(=S)[nH]c2sc3c(c2c1=O)CCCCC3
active: normalised thallium flux (F/F0 slope) [1] 0.0279 | normalized thallium flux [2] 0.092 | normalized thallium flux [3] 0.0959 | thallium flux rate (normalised fluorescence) [4] 0.0964 | raw Tl+ flux slope (below DMSO = inhibition, above = activation) [6] 0.0856 | thallium flux slope [5] 0.1

CCn1c(SCc2ccccc2)nc2c(c1=O)SCC2
active: thallium flux rate (normalised fluorescence) [4] 0.00537
inactive: normalised thallium flux (F/F0 slope) [1] 0.00954 | normalized thallium flux [2] 0.00493 | normalized thallium flux [3] 0.0352 | raw Tl+ flux slope (below DMSO = inhibition, above = activation) [6] 0.0198 | thallium flux slope [5] 0.00988

COCCNc1nc(-n2nc(C)cc2C)nc2sc3c(c12)CCCC3
active: thallium flux rate (normalised fluorescence) [4] 0.00524 | raw Tl+ flux slope (below DMSO = inhibition, above = activation) [6] 0.0165
inactive: normalised thallium flux (F/F0 slope) [1] 0.00873 | normalized thallium flux [2] 0.00523 | normalized thallium flux [3] 0.0328 | thallium flux slope [5] 0.00908

COC(=O)c1sccc1NC(=O)c1cc(OC)c(OC)c(OC)c1
inactive: normalised thallium flux (F/F0 slope) [1] 0.00806 | normalized thallium flux [2] 0.00564 | normalized thallium flux [3] 0.029 | thallium flux rate (normalised fluorescence) [4] 0.00681 | raw Tl+ flux slope (below DMSO = inhibition, above = activation) [6] 0.0198 | thallium flux slope [5] 0.00953

c1cncc(-c2nnc3n2C2(CCCCC2)Cc2ccccc2-3)c1
inactive: normalised thallium flux (F/F0 slope) [1] 0.0161 | normalized thallium flux [2] 0.00468 | normalized thallium flux [3] 0.0275 | thallium flux rate (normalised fluorescence) [4] 0.00718 | raw Tl+ flux slope (below DMSO = inhibition, above = activation) [6] 0.0153 | thallium flux slope [5] 0.00983

CCOC(=O)CSc1nnc(CNC(=O)c2cccs2)n1-c1ccccc1
inactive: normalised thallium flux (F/F0 slope) [1] 0.00872 | normalized thallium flux [2] 0.00583 | normalized thallium flux [3] 0.0307 | thallium flux rate (normalised fluorescence) [4] 0.00776 | raw Tl+ flux slope (below DMSO = inhibition, above = activation) [6] 0.0178 | thallium flux slope [5] 0.0106

C(=N\n1cnnc1)/c1cccnc1
inactive: inhibition [7] 0.9% | inhibition of aggregation [8] 18.4% | inhibition [9] -64.9% | inhibition [11] 1.42% | fluorescence slope [12] -0.457 | NADPH fluorescence slope [13] -0.000114 | fluorescence slope [14] 0.00428 | outcome [15] | normalised thallium flux (F/F0 slope) [1] 0.0086 | normalized thallium flux [2] 0.00647 | normalized thallium flux [3] 0.0321 | thallium flux rate (normalised fluorescence) [4] 0.0072 | raw Tl+ flux slope (below DMSO = inhibition, above = activation) [6] 0.021 | thallium flux slope [5] 0.0101 | inhibition [16] 0.59% | inhibition [17] -11.4% | inhibition [18] -7.31%
76.7%: nuclei count [8]
0.785: z-score ([10]; measured here: cell density z-score)
581: cell count [7]
115%: nuclei count [9]
-0.718: z-score ([10]; measured here: nuclear c-Myc green intensity z-score)
0.742: z-score ([10]; measured here: nuclear pErk red intensity z-score, stronger effect = higher value)

O=C1/C(=C\c2ccsc2)NC(=S)N1c1ccccc1
active: normalised thallium flux (F/F0 slope) [1] 0.024 | normalized thallium flux [2] 0.0414 | normalized thallium flux [3] 0.039 | thallium flux rate (normalised fluorescence) [4] 0.0238 | raw Tl+ flux slope (below DMSO = inhibition, above = activation) [6] 0.0341 | thallium flux slope [5] 0.024

COc1ccc([N+](=O)[O-])cc1NC(=O)COC(=O)/C=C/c1ccco1
inactive: normalised thallium flux (F/F0 slope) [1] 0.00867 | normalized thallium flux [2] 0.00651 | normalized thallium flux [3] 0.0316 | thallium flux rate (normalised fluorescence) [4] 0.0079 | raw Tl+ flux slope (below DMSO = inhibition, above = activation) [6] 0.0204 | thallium flux slope [5] 0.011

Oc1ccccc1/C=N/n1c(-c2cccs2)n[nH]c1=S
active: normalised thallium flux (F/F0 slope) [1] 0.02 | normalized thallium flux [2] 0.0602 | thallium flux rate (normalised fluorescence) [4] 0.0173 | raw Tl+ flux slope (below DMSO = inhibition, above = activation) [6] 0.0288 | thallium flux slope [5] 0.0224
inactive: normalized thallium flux [3] 0.0326

CN(C)CCn1c(=S)[nH]c2ccc(Cl)cc2c1=O
inactive: normalised thallium flux (F/F0 slope) [1] 0.00617 | normalized thallium flux [3] 0.0337
active: normalized thallium flux [2] 0.0089 | thallium flux rate (normalised fluorescence) [4] 0.0128 | thallium flux slope [5] 0.0165

S=c1ccc2ccccc2[nH]1
active: normalised thallium flux (F/F0 slope) [1] 0.0228 | normalized thallium flux [2] 0.0237 | thallium flux rate (normalised fluorescence) [4] 0.0196 | raw Tl+ flux slope (below DMSO = inhibition, above = activation) [6] 0.0247 | thallium flux slope [5] 0.0209
inactive: normalized thallium flux [3] 0.0335

CC(C)n1cnc2c(Nc3cccc(Cl)c3)nc(N(CCO)CCCO)nc21
inactive: normalised thallium flux (F/F0 slope) [1] 0.00575 | normalized thallium flux [2] 0.00472 | thallium flux rate (normalised fluorescence) [4] 0.0075 | thallium flux slope [5] 0.0113
active: normalized thallium flux [3] 0.0232

O=C(Cn1cnc2c(nnn2Cc2ccc(F)cc2)c1=O)NCc1ccc2c(c1)OCO2
active: normalized thallium flux [3] 0.0238
inactive: normalised thallium flux (F/F0 slope) [1] 0.0157 | normalized thallium flux [2] 0.00497 | thallium flux rate (normalised fluorescence) [4] 0.00772 | raw Tl+ flux slope (below DMSO = inhibition, above = activation) [6] 0.0137 | thallium flux slope [5] 0.0107
